From PubChem BioAssay
A selection: hits, their analogues and other compounds. The true share with any hit is near 18%.
DT40 TDP1 CPT – growth inhibition of DT40 Tdp1-/-;hTDP1 cells with camptothecin (screen for TDP1 inhibitors) | Potency, µM (titrated, usually from 46.2 µM), for inactives: at the highest dose activity change, negative = growth inhibition, actives largely listed as inhibitors | actives 12% (n = 420,000) | chicken DT40 Tdp1-/-;hTDP1 cells + 20 nM CPT, ATP luminescence, 48 h; note: potency is the fitted concentration of half-maximal effect; % is set by controls: 0 for no effect and ±100 for the full control effect; nearly all actives have a fitted effect of over 55% in size
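Chicken DT40 Tdp1-/- cells stably complemented with human TDP1 were seeded at 400 cells/well in medium containing 20 nM camptothecin, exposed to pin-transferred compounds, and grown at 37 °C for at least 48 hr. Viability was read as ATP luminescence.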
DT40 TDP1 no CPT – qHTS for Inhibitors of human tyrosyl-DNA phosphodiesterase 1 (TDP1): qHTS in cells in absence of CPT; AID 686978, 2013; DT40 Tdp1-/- hTDP1 cells, no CPT, ATP luminescence, 48 h; actives 15% (n = 420,000); Potency, µM (series often up to 46.2 µM), inactives show at the top dose activity change, negative = growth inhibition, actives largely listed as inhibitors; note: potency is the fitted concentration of half-maximal effect; % is set by controls: 0 for no effect and ±100 for the full control effect; nearly all actives have a fitted effect of over 55% in size
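Stably hTDP1-transfected Tdp1-null chicken DT40 cells were treated with library compounds minus camptothecin and grown for at least 48 hr at 37 °C, after which cellular ATP was quantified by luminescence.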
IL-1B inflam inh – inflammasome signaling inhibition, IL-1 beta readout | THP-1 LPS/ATP IL-1B secretion, AlphaLISA, 16 h; hits give low values | actives 4.7% (n = 360,000) | AID 743279 | activity change, % at 57.5 µM; in the data active = activity change below about -50%; inconclusive = mostly about -30% to -49%; note: % is set by controls: 0 for no effect and ±100 for the full control effect
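THP-1 cells pretreated 1 hr with compounds (up to 57.5 uM final), then stimulated with LPS (250 ng/mL final) plus ATP (1.25 mM final); secreted IL-1B measured by AlphaLISA after 16 hr, decreased signal indicating inhibition.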
TGFb SMAD3 inh – inhibitors of TGF-b signaling. actives 1.2% (n = 410,000). Potency, µM (highest dose often 46.1 µM), inactives show top-dose activity, negative = inhibition, actives largely listed as inhibitors. HepG2 CAGA-GFP TGF-b/SMAD3 reporter, GFP fluorescence, 18 h; TGF-beta stimulated, 500 pg/mL final. AID 588855; note: potency is the fitted concentration of half-maximal effect; % is set by controls: 0 for no effect and ±100 for the full control effect; nearly all actives have a fitted effect of over 65% in size
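HEPG2 CAGA-GFP, 1000 cells/well; 2 h settle, 37 C; cpd via pin tool; TGF-b 500 pg/mL final; 18 h, 37 C; GFP imaging ex488/em500-530; %Activity normalised to -TGF-b and +DMSO controls; CRC fit, curve class.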
TDP1 inh – inhibitors of human tyrosyl-DNA phosphodiesterase TDP1. AID 485290. Potency, µM (highest dose often 130 µM), for inactives: top-dose activity change, negative = inhibition, hits mostly inhibitors. actives 0.28% (n = 350,000). Q9NUW8. recombinant TDP1, AlphaScreen DNA substrate cleavage; note: potency is the fitted concentration of half-maximal effect; % is set by controls: 0 for no effect and ±100 for the full control effect; nearly all actives have a fitted effect of over 40% in size
Target sequence (Q9NUW8 whole entry, looked up): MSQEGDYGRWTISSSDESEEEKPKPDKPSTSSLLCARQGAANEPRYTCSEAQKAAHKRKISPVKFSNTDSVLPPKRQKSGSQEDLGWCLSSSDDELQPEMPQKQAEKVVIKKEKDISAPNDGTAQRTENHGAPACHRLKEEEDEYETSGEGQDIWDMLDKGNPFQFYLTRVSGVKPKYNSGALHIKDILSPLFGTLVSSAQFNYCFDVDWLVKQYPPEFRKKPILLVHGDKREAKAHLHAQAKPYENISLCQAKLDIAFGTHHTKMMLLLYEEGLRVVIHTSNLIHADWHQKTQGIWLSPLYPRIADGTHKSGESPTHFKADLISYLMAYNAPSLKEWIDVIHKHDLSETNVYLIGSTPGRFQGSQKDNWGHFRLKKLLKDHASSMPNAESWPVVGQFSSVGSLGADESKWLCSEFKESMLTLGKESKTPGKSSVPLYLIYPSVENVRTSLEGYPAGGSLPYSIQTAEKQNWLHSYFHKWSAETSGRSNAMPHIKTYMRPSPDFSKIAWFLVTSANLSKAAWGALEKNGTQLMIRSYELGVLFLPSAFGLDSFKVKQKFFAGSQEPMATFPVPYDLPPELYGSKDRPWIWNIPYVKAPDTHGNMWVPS
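Steps: enzyme plus compound, 15 min RT; add biotin/phosphotyrosine-FITC oligonucleotide (15 nM final), react 5 min; add donor/acceptor beads (10 ug/ml final), 10 min; read AlphaScreen. Tdp1 at 1 nM final.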
HepG2 viability – kills HepG2 cells in TGF-b inhibitor counter-screen; HepG2 CAGA-GFP viability, ATP luminescence, 18 h; actives 0.76% (n = 410,000); AID 588856; Potency, µM (series often up to 46.1 µM), for inactives: at the top dose activity change, negative = cytotoxicity, actives largely listed as cytotoxic; note: potency is the fitted concentration of half-maximal effect
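HepG2 CAGA-GFP cells (1000/well, DMEM with 1% FBS) received compound, then TGF-beta at 500 pg/mL final, and were incubated 18 hours at 37 degrees C. Viability was read by CellTiter-Glo luminescence. Media-only wells were set as complete cell-killing and DMSO as no toxicity.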
* hit, by the source's call; ? = inconclusive; · = no result shown; [ ] = dose if it differs, or a comment. Unless noted, calls come from the whole dose curve; as a rule, active = well fitted curve in the direction sought with a large enough effect; inconclusive = small, poorly fitted or top-dose-only effect, or another doubt; inactive = no such curve, though single readings can be large; an effect the other way counts as inactive or inconclusive.

SMILES	DT40 TDP1 CPT	DT40 TDP1 no CPT	IL-1B inflam inh	TGFb SMAD3 inh	TDP1 inh	HepG2 viability
COc1cc(C2CC(=O)Oc3c(C(CCN4CCOCC4)c4ccc(N(C)C)cc4)c(OC)cc(OC)c32)cc(OC)c1OC (configuration not stated)	?	-9%	6	-13%	24%	0%
O=C(NCC1CC1)c1cc([N+](=O)[O-])cc([N+](=O)[O-])c1	0%	8%	64	3%	·	6%
Cc1nn(Cc2cccc(F)c2)c(C)c1NC(=O)c1ccc(COc2ccccc2Cl)cc1	15µM*	?	0	?	3%	2%
C[C@@H]1CN([C@@H](C)CO)S(=O)(=O)c2ccc(Br)cc2O[C@@H]1CN(C)Cc1ccccn1	?	?	-8	-17%	·	-14%
C[C@@H](C(=O)NCc1ccccn1)[C@H]1C[C@]1(C)[C@H](NC(=O)OCc1ccccc1)c1ccccc1	23µM*	16µM*	-24	-10%	3%	-16%
NC(=O)C1CC2(C1)CC(C(N)=O)C2 (configuration not stated)	-5%	-3%	-3	-2%	·	-3%
Oc1c(C(Nc2cccnc2)c2ccc(C(F)(F)F)cc2)ccc2cccnc12 (configuration not stated)	?	8.9µM*	·	?	·	-48%
O=C(Nc1cccc(S(=O)(=O)N2CCCC2)c1)c1cc(=O)[nH]c2ccccc12	-21%	-8%	14	?	0%[56.1 µM]	-63%
CCOC(=O)c1c(CSc2ccccc2)oc2ccc(O)cc12	?	21µM*	4	?	-1%	-35%
Cc1ccc(Cn2ccn(Cc3ccccc3F)c(=O)c2=O)cc1	-11%	-27%	·	-2%	1%	-18%
O=C(CCS(=O)(=O)c1ccccc1)N(CCCN1CCOCC1)c1nc2ccccc2s1	5.2µM*	3.7µM*	-107*	?	6%	-4%
CCc1cccc(NC(=O)Cn2c(=O)ccc3cc(S(=O)(=O)N4CCC(C)CC4)ccc32)c1	18µM*	16µM*	·	-2%	4%	-30%
Cc1nnc(NC(=O)c2ccc(-c3ccc(Cl)cc3)o2)s1	-24%	-3%	-8	20%	4%[0.505 µM]	0%
COc1ccc(-c2noc(CN(C(C)C)S(=O)(=O)c3ccc(Br)cc3)n2)cc1	?	23µM*	·	-10%	2%	10%
O=C(Nc1cccc(S(=O)(=O)Nc2ccc(Cl)cc2)c1)c1ccc(Cl)nc1	2.3µM*	0.65µM*	-8	14µM*	0%	-41%
O=C(c1ccc(N2CCCC2=O)cc1)N1CCN(c2ccccc2O)CC1	-24%	?	-1	-19%	0%[56.1 µM]	-12%
CN1CCCCC1(C)C(=O)NCc1ccc(F)cc1 (configuration not stated)	-1%	7%	32	39%	·	21%
O=C(NN1C(=O)c2ccccc2NC1c1ccoc1)c1ccccc1 (configuration not stated)	-4%	3%	-4	2%	0%	-5%
O=C(CCS(=O)(=O)c1ccccc1)Nc1ccc(-c2nc3ccccc3s2)cc1	11%	-6%	21	-13%	-1%	23%
C=CC(=O)CC	·	·	·	·	6%	·
Cn1ncc(Cl)c1C(=O)NCc1ccc(Cl)cc1	?	8.2µM*	26	0%	-2%	-13%
CSc1ccc(CCNC(=O)Cn2ncc3c(=O)oc4ccccc4c32)cc1	-17%	?	·	-19%	4%	-23%
Cc1ccc(NC(=O)Cn2c(=O)n(Cc3ccc4c(c3)OCO4)c(=O)c3oc4ccccc4c32)cc1C	-25%	-23%	·	-5%	3%	-3%
CCOC(=O)c1ccc(NC(=O)Nc2ccon2)cc1	0.0073µM*	0.018µM*	82	?	1%	-33%
CCCCn1c(N)c(NCc2ccccc2)c(=O)[nH]c1=O	3%	9%	9	5%	8%	-8%
SMILES	DT40 TDP1 CPT	DT40 TDP1 no CPT	IL-1B inflam inh	TGFb SMAD3 inh	TDP1 inh	HepG2 viability
Cc1ccc(CN2CC(C(=O)Nc3ncccc3C)CC2=O)cc1 (configuration not stated)	13%	15%	-5	-14%	3%	-56%
CCCCC(=O)NC(=S)Nc1nnn(CCC)n1	4.1µM*	5.8µM*	23	?	2%	-18%
Cc1cccn2c(=O)c3cc(C(=O)NCc4ccco4)c(=N)n(C4CCCC4)c3nc12	?	23µM*	29	-14%	·	1%
CCCc1cc(NCCCCO)n2c(nc3ccccc32)c1C#N	?	?	11	1%	2%	1%
CC(C)N(C(=O)Cn1cc(S(=O)(=O)Cc2ccc(C(F)(F)F)cc2)c2ccccc21)C(C)C	?	?	·	?	3%	-27%
CCOC(=O)C1CCN(c2cc(C)nc3ccc(OC)cc23)CC1	?	16µM*	-17	-11%	2%	-14%
Cc1cccc(C(=O)N2CCC(=O)N(C(COCc3cccc(C(F)(F)F)c3)Cc3ccccc3)CC2)c1 (configuration not stated)	29µM*	?	?	?	3%	-56%
CCn1c2ccccc2c2cc(NC(=O)CN(C)CC(=O)Nc3ccc(N4CCOCC4)cc3)ccc21	?	23µM*	?	-17%	4%	-14%
Cc1ccc(NC(=O)Cn2c(=O)ccc3cc(S(=O)(=O)N4CCC(C)CC4)ccc32)cc1C	?	-60%	·	5%	7%	-12%
CCc1ccc(C2CC(=O)N3CN(c4ccccc4)CSC3=C2C#N)cc1 (configuration not stated)	?	?	-14	-5%	8%	-12%
CC(C)(C)OC(=O)N(CCc1ccccc1)Cc1ccc(OCc2cccc(NC(=O)/C=C/c3ccccc3)c2)cc1	-20%	-24%	-7	11%	·	-4%
COC(=O)[C@@]12CCCN1[C@H](c1ccc(-c3ccc(OC)cc3)cc1)[C@@H]1C(=O)N(C)C(=O)[C@@H]12	18µM*	21µM*	7	-12%	2%	-21%
CCC1(C2CCN(C(=O)c3coc4c3C(=O)CCC4)CC2)NC(=O)N(CCc2scnc2C)C1=O (configuration not stated)	-4%	-2%	·	·	·	·
Cc1nc(Nc2ccc(Cl)c(Cl)c2)sc1C(=O)Nc1ccccc1	6.5µM*	15µM*	-26	?	6%	-101%
COc1ccccc1CNC(=O)C1CCC(=O)N(CCCc2ccccc2)C1 (configuration not stated)	?	-10%	12	-3%	3%	-16%
